The panel holds about 83,000 compounds, 20% with a hit somewhere; the sample as a whole holds those more often.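 Results are percent growth after 48 hours of single-concentration exposure. 100 means growth as in untreated cells, lower positive values show inhibition; negative values down to -100 show cell death.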 Activity calls are given as the source filed them. How the source made its calls: active means growth percent below 10; inactive means the rest.
Columns and labels:
Test in all cases: NCI-60 one-dose screen, 48 h (100 = growth as untreated, 0 = no growth, -100 = all killed)
[1] = system: NCI-H23 lung; settings: 10 µM unless noted
[2] = system: NCI-H226 lung; settings: 10 µM unless noted
[3] = system: NCI-H322M lung; settings: 10 µM unless noted
[4] = system: HOP-62 NSCLC; settings: 10 µM unless noted
[5] = system: NCI-H460 lung; settings: 10 µM unless noted
[6] = system: HOP-92 NSCLC; settings: 10 µM unless noted
[7] = system: NCI-H522 lung; settings: 10 µM unless noted
[8] = system: A549/ATCC NSCLC; settings: 10 µM unless noted
[9] = system: 786-0 renal; settings: 10 µM unless noted
[10] = system: COLO 205 colon; settings: 10 µM unless noted
[11] = system: DU-145 prostate; settings: 10 µM unless noted
[12] = system: K-562 leukemia; settings: 10 µM unless noted
[13] = system: MALME-3M melanoma; settings: 10 µM unless noted
[14] = system: MDA-MB-231 breast; settings: 10 µM unless noted
[15] = system: RXF 393 renal; settings: 10 µM unless noted
[16] = system: SF-268 CNS; settings: 10 µM unless noted
[17] = system: SF-295 CNS; settings: 10 µM unless noted
[18] = system: SF-539 CNS; settings: 10 µM unless noted
[19] = system: UACC-257 melanoma; settings: 10 µM
[20] = system: M14 melanoma; settings: 10 µM unless noted

SMILES | growth [1] | growth [2] | growth [3] | growth [4] | growth [5] | growth [6] | growth [7] | growth [8] | growth [9] | growth [10] | growth [11] | growth [12] | growth [13] | growth [14] | growth [15] | growth [16] | growth [17] | growth [18] | growth [19] | growth [20]
NS(=O)(=O)c1ccc(Nc2nc(N/N=C/c3ccc([N+](=O)[O-])cc3)nc(Nc3ccccc3)n2)cc1 | 12.2% (inactive) | 59.6% (inactive) | 39.5% (inactive) | 9.49% (active) | 1.55% (active) | 49.1% (inactive) | 48.3% (inactive) | 96.9% (inactive) | 10.4% (inactive) | 23.1% (inactive) | 43.6% (inactive) | 20.3% (inactive) | 36.9% (inactive) | 45.8% (inactive) | -5.96% (active) | 26.9% (inactive) | 57.1% (inactive) | -36.3% (active) | 82.5% (inactive) | 13.3% (inactive)
CCN1C(=O)N(CC)C2SC(N/N=C/C=C/c3ccccc3OC)=NC21 (stereo not given) | 30.4% (inactive) | 54.9% (inactive) | 44.8% (inactive) | 47.3% (inactive) | 2.9% (active) | 39.1% (inactive) | 1.31% (active) | 27.1% (inactive) | 23.8% (inactive) | 7.22% (active) | 12.9% (inactive) | 18.3% (inactive) | 50.4% (inactive) | 26.5% (inactive) | 20.5% (inactive) | 50.9% (inactive) | 5.32% (active) | -10.6% (active) | 73.5% (inactive) | 0.965% (active)
CC1CCN(S(=O)(=O)c2ncsc2-c2ccccc2)CC1 | 92.9% (inactive) | 99.9% (inactive) | 98.6% (inactive) | 85.3% (inactive) | 91.5% (inactive) | 116% (inactive) | 98.5% (inactive) | 93.1% (inactive) | 30.8% (inactive) | 112% (inactive) | 92% (inactive) | 72.7% (inactive) | 78.7% (inactive) | 92% (inactive) | 9.28% (active) | 82.9% (inactive) | 30.7% (inactive) | 44.3% (inactive) | 106% (inactive) | 83.5% (inactive)
CC(=O)Oc1ccc(CCN2C(=O)CSC2=S)cc1 | 101% (inactive) | 89.4% (inactive) | 99.8% (inactive) | 111% (inactive) | 101% (inactive) | 53.7% (inactive) | 61.7% (inactive) | 106% (inactive) | 79.7% (inactive) | 115% (inactive) | 11% (inactive) | 57.2% (inactive) | 83.2% (inactive) | 64.4% (inactive) | 69.8% (inactive) | 92.1% (inactive) | 103% (inactive) | 85.2% (inactive) | 95.9% (inactive) | 85.7% (inactive)
Cc1ccc(NC(=O)c2cc(/C=C/C(=O)NO)cc(C(F)(F)F)c2)cc1Nc1nccc(-c2cccnc2)n1 | 2.29% (active) | 17.5% (inactive) | 12.8% (inactive) | -19.1% (active) | 2.09% (active) | -30.6% (active) | -73.1% (active) | 61.2% (inactive) | -22% (active) | -65.2% (active) | 14.1% (inactive) | 5.9% (active) | -19.2% (active) | -24.7% (active) | -8.53% (active) | -3.6% (active) | -4.95% (active) | -15.2% (active) | -38.8% (active) | -20.7% (active)
Cc1cc(-c2ccc3nc(N)sc3c2)nc2ccc3[nH]ncc3c12 | 39.4% (inactive) | 53% (inactive) | 67.1% (inactive) | 31.6% (inactive) | 14% (inactive) | 36.2% (inactive) | 6.95% (active) | 45.4% (inactive) | 64.8% (inactive) | 12.5% (inactive) | 48.1% (inactive) | 21.1% (inactive) | 33.4% (inactive) | 46.2% (inactive) | 47% (inactive) | 49.5% (inactive) | 29.2% (inactive) | 20.9% (inactive) | 46.4% (inactive) | 19.7% (inactive)
O=C(COc1ccc(C2SCC(=O)N2c2ccc(F)cc2)cc1)c1ccccc1 (stereo not given) | 95.6% (inactive) | 91.7% (inactive) | 98.3% (inactive) | 95.5% (inactive) | 108% (inactive) | 76.7% (inactive) | 84.1% (inactive) | 87.9% (inactive) | 102% (inactive) | 112% (inactive) | 104% (inactive) | 91.6% (inactive) | 97.9% (inactive) | 81.4% (inactive) | 102% (inactive) | 89.4% (inactive) | 94.5% (inactive) | 102% (inactive) | 100% (inactive) | 93.6% (inactive)
O=C(COc1ccc(C2SCC(=O)N2c2ccccc2)cc1)c1ccccc1 (stereo not given) | 94% (inactive) | 90% (inactive) | 103% (inactive) | 95.6% (inactive) | 102% (inactive) | 86.8% (inactive) | 80.6% (inactive) | 93.8% (inactive) | 102% (inactive) | 111% (inactive) | 102% (inactive) | 88.9% (inactive) | 100% (inactive) | 81.6% (inactive) | 91.2% (inactive) | 93.4% (inactive) | 96.9% (inactive) | 101% (inactive) | 102% (inactive) | 102% (inactive)
O=C(/C=C/c1cn(-c2ccccc2)nc1-c1ccc(Cl)cc1)c1cc2ccccc2oc1=O | 78.3% (inactive) | 66.1% (inactive) | 77.7% (inactive) | 82.4% (inactive) | 54.6% (inactive) | 79.6% (inactive) | 71% (inactive) | 88.7% (inactive) | 46% (inactive) | 84.9% (inactive) | 63.7% (inactive) | 58.4% (inactive) | 66% (inactive) | 55% (inactive) | 95.7% (inactive) | 90.8% (inactive) | 48% (inactive) | 68.4% (inactive) | 93.5% (inactive) | 72.8% (inactive)
CCOC(=O)c1c(Nc2ccccc2)nn2c(-c3ccc(Br)cc3)ccnc12 | 64.9% (inactive) | 63.3% (inactive) | 79.1% (inactive) | 47.4% (inactive) | 33.9% (inactive) | 28.2% (inactive) | 80.9% (inactive) | 56.4% (inactive) | 54.3% (inactive) | 80.1% (inactive) | 77.8% (inactive) | 78.9% (inactive) | 75% (inactive) | 70.4% (inactive) | -12.3% (active) | 68.7% (inactive) | 77.2% (inactive) | 63.8% (inactive) | 103% (inactive) | 88.6% (inactive)
N/C(=N\c1nc2ccc([N+](=O)[O-])cc2s1)C(Cl)(Cl)Cl | 91.3% (inactive) | 85.2% (inactive) | 10.5% (inactive) | 41.9% (inactive) | 14.3% (inactive) | 36.2% (inactive) | 85.3% (inactive) | 26.5% (inactive) | 80.5% (inactive) | 32% (inactive) | 1.66% (active) | 81.2% (inactive) | 77.4% (inactive) | 63.1% (inactive) | 44.3% (inactive) | 71.3% (inactive) | 19.6% (inactive) | 63.5% (inactive) | 85.1% (inactive) | 85.5% (inactive)
COc1ccc(/C=C/C(=O)c2nnn(-c3ccc(C(=O)O)cc3)c2C)cc1OC | 105% (inactive) | 100% (inactive) | 91.3% (inactive) | 107% (inactive) | 107% (inactive) | 102% (inactive) | 88.4% (inactive) | 97.5% (inactive) | 98.4% (inactive) | 109% (inactive) | 104% (inactive) | 80.8% (inactive) | 95.8% (inactive) | 96.7% (inactive) | 112% (inactive) | 99.4% (inactive) | 103% (inactive) | 91.7% (inactive) | 97% (inactive) | 92.6% (inactive)
Oc1ccc(CSc2nnc(-c3ccccc3)n2-c2ccccc2)c2cccnc12 | 18.8% (inactive) | 19.8% (inactive) | 18.5% (inactive) | 11.1% (inactive) | 1.36% (active) | -14.4% (active) | 12.6% (inactive) | 13% (inactive) | 18.7% (inactive) | 61.7% (inactive) | 21.3% (inactive) | 11.2% (inactive) | 12.2% (inactive) | 31% (inactive) | -4.02% (active) | 17.2% (inactive) | 0.953% (active) | 0.484% (active) | 3.18% (active) | -10.6% (active)
CCNC(=O)Oc1ccc(/C(=C(/C)c2ccccc2)c2ccc(OCCN3CCCC3)cc2)cc1 | 74.6% (inactive) | 96.6% (inactive) | 93.2% (inactive) | 89.9% (inactive) | 76.2% (inactive) | 61.9% (inactive) | 83.3% (inactive) | 74.9% (inactive) | 36.7% (inactive) | 75.5% (inactive) | 89.5% (inactive) | 11.3% (inactive) | 30% (inactive) | 66.7% (inactive) | 54.6% (inactive) | 80.3% (inactive) | 60.5% (inactive) | 49.7% (inactive) | -3.88% (active) | 24.3% (inactive)
CN(C)c1ncc(/C=C2\SC(=S)N(Cc3ccccc3Cl)C2=O)s1 | 80.4% (inactive) | 83.8% (inactive) | 80.5% (inactive) | 88.5% (inactive) | 29.1% (inactive) | 94.7% (inactive) | 77.9% (inactive) | 63.9% (inactive) | 67.3% (inactive) | 91.8% (inactive) | 97.8% (inactive) | 68% (inactive) | 109% (inactive) | 83.9% (inactive) | 107% (inactive) | 94.3% (inactive) | 66.4% (inactive) | 74.5% (inactive) | 98.5% (inactive) | 94.1% (inactive)
CCc1ccc(NC(=O)N[C@@H](Cc2cc(F)cc(F)c2)C(=O)N[C@@H]2C(=O)N3CCC[C@H]3C(=O)N3CCO[C@H](C)[C@H]3C(=O)N[C@@H](CO)C(=O)N3C[C@H](C)C[C@H]3C(=O)O[C@H]2C)c(F)c1 | 35.4% (inactive) | 4.36% (active) | 50.8% (inactive) | 32.6% (inactive) | 16.3% (inactive) | -1.76% (active) | 17.5% (inactive) | 26.9% (inactive) | 39.8% (inactive) | -42.7% (active) | 26.4% (inactive) | 21.5% (inactive) | 40.8% (inactive) | 33.3% (inactive) | -5.23% (active) | 32.4% (inactive) | 12.6% (inactive) | 39.9% (inactive) | 12.9% (inactive) | 24% (inactive)

Reference: PubChem BioAssay (NCI)
